D2 PAM-1: human D2 receptor positive allosteric modulation | DiscoveRx D2 beta-arrestin cells, luminescence, 90 min; 100% = 57 uM dopamine signal | potentiation, % (no concentration beside the values) | actives 0.23% (n = 360,000) | AID 624464; in the data active = potentiation above about 50%; inconclusive = mostly about 30% to 49%
Target sequence (P14416 whole entry, looked up): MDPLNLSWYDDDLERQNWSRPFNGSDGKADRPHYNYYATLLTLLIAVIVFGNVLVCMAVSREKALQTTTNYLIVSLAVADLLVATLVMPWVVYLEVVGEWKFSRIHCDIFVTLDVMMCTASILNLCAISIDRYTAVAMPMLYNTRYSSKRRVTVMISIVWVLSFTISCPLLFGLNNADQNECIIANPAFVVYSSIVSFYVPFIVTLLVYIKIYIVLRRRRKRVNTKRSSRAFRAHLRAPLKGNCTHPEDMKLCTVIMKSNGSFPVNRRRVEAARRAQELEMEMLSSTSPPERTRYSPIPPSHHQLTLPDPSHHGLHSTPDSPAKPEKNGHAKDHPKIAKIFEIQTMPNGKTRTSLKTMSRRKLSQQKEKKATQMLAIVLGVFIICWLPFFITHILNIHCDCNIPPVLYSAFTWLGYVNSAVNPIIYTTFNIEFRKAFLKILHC
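PathHunter beta-arrestin assay in DiscoveRx D2 cells. Compounds were added with an EC20 of dopamine (50 nM final) for 90 min at 37 deg C. Luminescence was read 1 h after detection reagent, with 57 uM dopamine as the EC100 control.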
D2 PAM-2: positively modulates the human D2 dopamine receptor allosterically | actives 0.34% (n = 340,000) | potentiation, % at 10 µM | HEK293 T-REx D2, calcium flux, EC20 dopamine potentiation;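 active = potentiation over 3 SD above the plate norm, cut at about 30% in these data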; also: 0% is about no effect
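Tetracycline-induced HEK293 T-REx cells force-coupled to calcium signalling expressed D2; compounds were pin-added after a 10 s baseline, read kinetically 180 s, then an EC20 dopamine challenge followed with a further 180 s calcium read.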
D2 antagonist: D2 dopamine receptor (human) antagonism; actives 2% (n = 340,000); inhibition, % at 10 µM; P14416; HEK293 TREx D2 cells, calcium flux, dopamine EC80; in the data active = inhibition above about 30%; inactive = below that, where a call was filed; also: 0% is about no effect
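HEK293 T-REx D2 cells, tet-induced, calcium dye no-wash. Cpd pintool add, 180 s kinetic, then EC80 DA, 180 s kinetic. Ca flux read.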
D2 ag-1: human D2 receptor agonism in beta-arrestin assay; activation, % (test concentration not listed); P14416; actives 0.084% (n = 360,000); DiscoveRx PathHunter D2 beta-arrestin, luminescence, 90 min; 100% = 57 uM dopamine signal; in the data active = activation above about 40%; inconclusive = between about 15% and that limit
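Agonist mode: compounds alone added to overnight-plated D2 PathHunter cells for 90 min at 37 C, with 57 uM final dopamine (EC100) defining full response. Beta-arrestin recruitment detected by chemiluminescent reagent, read after 1 h at ambient temperature.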
D2 ag-2: agonists of human D2 dopamine receptor; P14416; HEK293 T-REx D2 cells, calcium flux agonist mode; activation, % at 2 µM; actives 0.53% (n = 340,000); AID 485358;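 active = activation over 3 SD above normal in the single-dose calcium agonist read, cut at about 30% in these data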; also: 0% is about no effect
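Tetracycline-induced HEK293 T-REx cells with force-coupled D2 receptor, plated overnight at 30 C, loaded with no-wash calcium dye. After a 10 s baseline, compound was pin-added and calcium flux read kinetically for 180 s; calcium rises flagged agonists.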
Numbers without * were called inactive. Hits are enriched below; roughly 2.4% of the tested compounds scored in any of these assays.

For COc1ccc(C)cc1NC(=O)C(NS(=O)(=O)c1cccs1)c1ccccc1 (stereo not drawn) the results were D2 PAM-2 0.
CC1CCN(S(=O)(=O)c2ccc(S(=O)(=O)NCc3ccccc3)cc2)CC1 was read as D2 PAM-1 14, D2 PAM-2 -5, D2 antagonist 31*, D2 ag-1 4 and D2 ag-2 1.
For Cc1cccc(-c2c3c(=O)n(C)c(=O)n(C)c3c3cnc4ccccc4n23)c1 the results were D2 PAM-2 -9.
For CCC1CCCCN1S(=O)(=O)c1ccc(NC(=O)c2snnc2C)cc1 (stereo not drawn) the results were D2 PAM-1 -3, D2 PAM-2 36*, D2 antagonist -8, D2 ag-1 4 and D2 ag-2 0.
Screening CC(=O)C(C(C)=O)c1c(Cl)c(O)c(O)c2c(C(=O)c3ccccc3)coc12 returned D2 PAM-1 103*, D2 PAM-2 -3, D2 antagonist 3, D2 ag-1 inconclusive and D2 ag-2 0.
Screening O=C(Nc1ccccc1Cl)c1cc[n+](Cc2ccc([N+](=O)[O-])cc2)cc1 returned D2 PAM-1 -12, D2 PAM-2 5, D2 antagonist -9, D2 ag-1 -2 and D2 ag-2 0.
For O=c1oc2c(F)cc(F)cc2cc1S(=O)(=O)c1ccc(F)cc1 the results were D2 PAM-2 4 and D2 ag-2 0.
Screening O=C(CCSCc1cccc(Cl)c1)NCc1ccccc1Cl returned D2 PAM-2 -10 and D2 ag-2 1.
Screening CC(C)Oc1ccc(C(=O)NCC(c2ccc(N(C)C)cc2)N2CCCC2)cc1 (stereo not drawn) returned D2 PAM-2 -3 and D2 ag-2 0.
Screening CCn1c(C)c(C)c2cc(C(=O)NCc3cccc(C)c3)ccc21 returned D2 PAM-2 -13 and D2 ag-2 0.
`O=C1c2cccc3c(N4CCCCC4)ccc(c23)C(=O)N1CCO` gave D2 PAM-1 -7, D2 PAM-2 -1, D2 antagonist 6, D2 ag-1 1 and D2 ag-2 19.
For O=C(CN1C(=O)COc2ccc(S(=O)(=O)N3CCCC3)cc21)N1CCCC1 the results were D2 PAM-1 -6, D2 PAM-2 1, D2 antagonist -7, D2 ag-1 -3 and D2 ag-2 0.
For CCOc1ccccc1C(=O)NC(C)c1ccc2c(c1)OCO2 (stereo not drawn) the results were D2 PAM-1 -2, D2 PAM-2 0, D2 antagonist 40*, D2 ag-1 -1 and D2 ag-2 0.
Cc1ccc2[nH]c(=O)c(CN(CCCN3CCOCC3)C(=O)Nc3ccc(Cl)cc3)cc2c1 was read as D2 PAM-1 -14, D2 PAM-2 -1, D2 antagonist 31*, D2 ag-1 4 and D2 ag-2 0.
For CCN1CCCC1CNC(=O)c1cc(NC(C)=O)c(N(C)C)cc1OC (stereo not drawn) the results were D2 PAM-1 -18, D2 PAM-2 -19, D2 antagonist 69*, D2 ag-1 -1 and D2 ag-2 0.
`COC(=O)CC1Oc2ccc(F)cc2-n2cc(-c3ccc(Cl)cc3)nc21` (stereo not drawn) gave D2 PAM-2 25 and D2 ag-2 1.
`Clc1ccc(Nc2ncnc3ccc(Br)cc23)cc1` gave D2 PAM-1 -18, D2 PAM-2 -6, D2 antagonist 34*, D2 ag-1 1 and D2 ag-2 2.
O=C1NCN(c2ccccc2)C12CCN(CCCC(c1ccc(F)cc1)c1ccc(F)cc1)CC2 was read as D2 PAM-1 -33, D2 PAM-2 -26, D2 antagonist 69*, D2 ag-1 -7 and D2 ag-2 4.
For O=C1C(=O)c2c(ccc3ccccc23)-c2ccccc21 the results were D2 PAM-1 59* and D2 ag-1 inconclusive.
For O=C(CCNC(=O)N1CC(=O)Nc2ccccc21)Nc1ccc(Br)cc1F the results were D2 PAM-1 -28, D2 PAM-2 0, D2 antagonist 55*, D2 ag-1 -8 and D2 ag-2 0.
For C=CCN(CC=C)Cc1c(C)[nH]c2c(C)c(C)ccc2c1=O the results were D2 PAM-1 -6, D2 PAM-2 31*, D2 antagonist 6, D2 ag-1 -4 and D2 ag-2 0.
`CCCCOc1ccc(C(=O)N(C)CC(=O)Nc2ccc(C)cc2)cc1` gave D2 PAM-1 -12, D2 PAM-2 0, D2 antagonist 55*, D2 ag-1 -2 and D2 ag-2 -1.
`O=C(CCNC(=O)N1CC(=O)Nc2ccccc21)NCc1ccc(F)cc1` gave D2 PAM-1 -27, D2 PAM-2 -13, D2 antagonist 52*, D2 ag-1 -10 and D2 ag-2 0.
`Cn1c(SCC(=O)Nc2ccc3c(c2)CCC3)nnc1C1CC1` gave D2 PAM-1 -16, D2 PAM-2 -11, D2 antagonist -9, D2 ag-1 -2 and D2 ag-2 0.
`COc1cc(NC(=O)COC(=O)CCc2cc(OC)c(OC)c(OC)c2)cc(OC)c1` gave D2 PAM-1 0, D2 PAM-2 6, D2 antagonist 13, D2 ag-1 1 and D2 ag-2 1.
C=CCC(C#N)(c1ccc(OC)c(OC)c1)c1cnccn1 (stereo not drawn) was read as D2 PAM-1 -9, D2 PAM-2 5, D2 antagonist 6, D2 ag-1 -4 and D2 ag-2 0.
CN1CCc2ccccc2Cc2[nH]c3ccccc3c2CC1 was read as D2 PAM-1 -31, D2 PAM-2 -18, D2 antagonist 72*, D2 ag-1 -2 and D2 ag-2 1.
CCN1/C(=C/C=C/c2oc3ccc4ccccc4c3[n+]2CC)Oc2ccc3ccccc3c21 was read as D2 PAM-1 0, D2 PAM-2 -4, D2 antagonist 7, D2 ag-1 3 and D2 ag-2 45*.
C/C(=N\NC(=S)NCC(C)(C)C)c1cc(F)cc(F)c1O was read as D2 PAM-1 -15, D2 PAM-2 -17, D2 antagonist 37*, D2 ag-1 3 and D2 ag-2 2.
For O=C(NCCN1CCC(Cc2ccccc2)CC1)C1CCCN(S(=O)(=O)c2cnc[nH]2)C1 (stereo not drawn) the results were D2 PAM-1 -5, D2 PAM-2 -12, D2 antagonist -23, D2 ag-1 -4 and D2 ag-2 14.
COc1ccc(CCNC(=O)c2ccc3c(c2)OCCO3)cc1 was read as D2 PAM-1 -3, D2 PAM-2 1, D2 antagonist 0, D2 ag-1 1 and D2 ag-2 2.
For N#CCCN(C1CCCCC1)S(=O)(=O)c1cccc2nsnc12 the results were D2 PAM-1 0, D2 PAM-2 0, D2 antagonist -1, D2 ag-1 0 and D2 ag-2 -4.
For NC(=O)[C@@H]1[C@@H]2C(=O)N(c3ccc(F)cc3)C(=O)[C@@H]2[C@H]2C=Cc3ccccc3N21 the results were D2 PAM-1 -10, D2 PAM-2 12, D2 antagonist -15, D2 ag-1 -4 and D2 ag-2 1.

Bioassay records (PubChem)
